Compounds with a hit are over-represented: about 6.2% of the library has one in this group of screens.
HCMV inh – inhibitors of human cytomegalovirus; activity change, negative = inhibition, % at 57.5 µM; HFF cells, HCMV-luciferase reporter, 72 h; active compounds read low; actives 4.5% (n = 410,000); in the data active = activity change below about -60%; inconclusive = no clear call, values can overlap the other calls; inactive = above about -39%
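Compounds were evaluated in HFFs infected with an HCMV luciferase reporter virus (MOI 1 PFU/cell). Luciferase in lysates collected 72 h post infection served as the replication measure.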
LASV entry inh – Lassa virus entry inhibition; AID 540256; Lassa virus pseudotype entry inhibition, cell reporter; Potency, µM (highest dose often 37.9 µM), usual class: inhibitors; actives 1.2% (n = 300,000); calls by dose curve; tested in HEK293 cells; note: nearly all actives have a fitted effect of over 50% in size
FMDV inh – foot and mouth disease virus antiviral activity; Potency, µM (highest dose often 57.9 µM), actives largely listed as inhibitors; FMDV antiviral cell-based qHTS; actives 1.2% (n = 410,000); calls by dose curve; tested in HEK293T cells; note: read-out not given here; nearly all actives have a fitted effect of over 45% in size
MARV entry inh – blocks Marburg virus binding to or entry into cells | Marburg virus pseudotyped entry inhibition, cell reporter | Potency, µM (doses to about 37.8 µM), usual class: inhibitors | actives 1.8% (n = 300,000) | AID 540276; calls by dose curve; tested in HEK293 cells
Numbers stand for hits.

Results for Cc1cccc(-n2ncc3c2CCCC3NC(=O)c2cccs2)c1C (configuration not stated) ?
HCMV inh: -75; FMDV inh: inconclusive

How did Cc1ccc(S(=O)(=O)N2CCCC(C(=O)NCc3ccccc3F)C2)cc1 (configuration not stated) do in these assays?
HCMV inh: inactive; LASV entry inh: inactive; FMDV inh: inactive; MARV entry inh: inactive

How did C/C(=N\NC(N)=S)C12CC3CC(CC(C3)C1)C2 do in these assays?
HCMV inh: -69; LASV entry inh: inconclusive; MARV entry inh: inconclusive

How did Cc1ccc2nc(Nc3nc(-c4ccccc4)cc(=O)[nH]3)nc(C)c2c1 do in these assays?
HCMV inh: -67.3; LASV entry inh: inactive; FMDV inh: inactive; MARV entry inh: inconclusive

What do the screens show for `CC1CCN(c2nc3c(c(=O)n(C)c(=O)n3C)n2Cc2ccccc2)CC1`?
HCMV inh: inactive; LASV entry inh: 7.3µM; MARV entry inh: inactive

Results for CC(=O)/C=C/n1c(=S)oc2ccccc21 ?
HCMV inh: -100; LASV entry inh: inconclusive; FMDV inh: 3.2µM; MARV entry inh: 13µM

Results for COc1ccc(CNC(=O)c2cccc(NC3=NC4CS(=O)(=O)CC4S3)c2)cc1 (configuration not stated) ?
HCMV inh: inactive; FMDV inh: inactive

What do the screens show for `COc1ccc(-c2cc(=O)oc3cc4occ(C)c4cc23)cc1`?
HCMV inh: inactive; LASV entry inh: inactive; FMDV inh: inactive; MARV entry inh: inactive

What do the screens show for `O=C(c1ccccc1)c1nn(-c2ccccc2)c(=O)cc1-c1ccccc1`?
FMDV inh: inactive

How did O=C(/C=C/c1ccc(F)cc1)NCc1cccs1 do in these assays?
HCMV inh: inactive; LASV entry inh: inconclusive; FMDV inh: inactive; MARV entry inh: inactive

Results for O=c1cc(-c2ccccc2)oc2cc(O)c(O)cc12 ?
FMDV inh: inactive

What do the screens show for `CC(C)(C)OC(=O)CC[C@@H](C(=O)N1CCN(C(=O)OC(C)(C)C)CC1)n1cc(C(CO)NC(=O)OC(C)(C)C)nn1` (some centres not stated)?
HCMV inh: inactive; FMDV inh: inactive

What do the screens show for `COc1ccc(C[C@H]2NC[C@H](O)[C@H]2OC(C)=O)cc1`?
HCMV inh: -98; FMDV inh: inconclusive

How did CCc1nc(NCc2ccccn2)c2oc3ccccc3c2n1 do in these assays?
HCMV inh: -63.3; LASV entry inh: inactive; FMDV inh: 15.8µM; MARV entry inh: inconclusive

How did COC(=O)c1c(C(=O)OC)c(-c2cccc(Cl)c2)n2c1CS(=O)(=O)C2 do in these assays?
HCMV inh: inactive; FMDV inh: inactive

Results for Cc1ccc(-c2nnc(Nc3ccc(Cl)c(Cl)c3)c3ccccc23)cc1S(=O)(=O)NCCO ?
HCMV inh: -91; LASV entry inh: inconclusive; FMDV inh: inactive

How did COc1ccccc1NC(=O)CS(=O)(=O)c1cn(CC(=O)N2CCOCC2)c2ccccc12 do in these assays?
HCMV inh: inactive; FMDV inh: inactive

Results for Cc1cccc(CSc2ncc(Cl)c(C(=O)Nc3nc4ccc(F)cc4s3)n2)c1 ?
HCMV inh: inactive; LASV entry inh: inactive; FMDV inh: inactive; MARV entry inh: inactive

Results for CCc1nc(OCc2ccccc2)c2sc3nc4c(cc3c2n1)COC(C)(C)C4 ?
HCMV inh: inactive; LASV entry inh: inactive; FMDV inh: inactive; MARV entry inh: 16µM

What do the screens show for `CC(C)(C)c1ccc(C(=O)Nc2ccc(Oc3cccnc3)nc2)cc1`?
HCMV inh: -65.6; LASV entry inh: inconclusive; FMDV inh: 35.5µM; MARV entry inh: inactive

What do the screens show for `CCOC1=C2[C@@H](CN(S(=O)(=O)c3ccccc3C)[C@H]2c2ccc(Cl)cc2)[C@H]2C(=O)N(c3ccccc3)C(=O)[C@H]2C1`?
HCMV inh: inactive; FMDV inh: inactive

How did Cc1ccc(-n2ncc3c(=O)[nH]c(SCC(=O)N4CC(=O)Nc5ccccc54)nc32)cc1 do in these assays?
HCMV inh: inactive; LASV entry inh: inactive; FMDV inh: inactive; MARV entry inh: inactive

What do the screens show for `COc1ccc(C(=O)c2no[n+]([O-])c2C(=O)c2ccc(OC)cc2)cc1`?
HCMV inh: -105; LASV entry inh: inconclusive; FMDV inh: 40µM; MARV entry inh: inactive

How did COc1ccc(CCNC(=O)CCn2c(=O)c3cccn3c3cccnc32)c(OC)c1OC do in these assays?
HCMV inh: inactive; LASV entry inh: inactive; FMDV inh: inactive

What do the screens show for `CCOC(=O)NNc1ccccc1`?
HCMV inh: inactive; LASV entry inh: inactive; FMDV inh: inactive; MARV entry inh: inconclusive

High-throughput results (PubChem BioAssay)
